Screens: PubChem BioAssay, National Center for Advancing Translational Sciences (NCATS)
HCMV inh: human cytomegalovirus inhibition | activity change, negative = inhibition, % at 57.5 µM | HFF cells, HCMV-luciferase reporter, 72 h; active compounds read low | AID 1259415 | 410,000 tested, 4.5% active; in the data active = activity change below about -60%; inconclusive = no clear call, values can overlap the other calls; inactive = above about -39%; note: % is set by controls: 0 for no effect and ±100 for the full control effect
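Two compound doses tested in HFFs infected with HCMV-luciferase, MOI 1 PFU/cell, 72 h at 37C. Lysate luminescence read with OneGlo; data normalized against buffer-only and 10uM Salinomycin inhibitor controls.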
Shiga toxin inh: blocks Shiga toxin action in Vero cells | 290,000 tested, 9.2% active | inhibition, % at 38.7 µM | Vero cells, Shiga toxin protein synthesis inhibition reporter; in the data active = inhibition mostly above about 28%, no sharp cut-off; inactive = mostly below about 43%; note: 0% is about no effect
Cycloheximide cs: counter-screen hit for Shiga toxin inhibitors, cycloheximide | 300,000 tested, 12% active | max response, % | cell reporter, cycloheximide protein synthesis inhibition counterscreen; in the data active = max response mostly above about 13%, no sharp cut-off; inactive = mostly below about 14%; note: read at 38.3 µM for the half of the compounds with a filed dose; 0% is about no effect
HCV inhibitor: inhibitors of hepatitis C virus infection. Huh7.5.1 HCVcc-Cre infection, luciferase reporter, 44 h. Potency, µM (series often up to 41.8 µM), inactives show at the top dose activity change, negative = inhibition, hits mostly inhibitors. 340,000 tested, 3.4% active; note: potency is the fitted concentration of half-maximal effect; % is set by controls: 0 for no effect and ±100 for the full control effect
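Luciferase read-out (15 sec integration) after a 15 min room-temperature substrate step quantifies HCVcc-Cre infection. Cells, 1,000 per well, had compound added 4 h post-plating, then virus at ~0.5 moi, and were cultured 44 h.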
Pf growth 96h: P. falciparum growth inhibition at 96 hours | P. falciparum luciferase reporter growth, 96 h | Potency, µM (top dose mostly 28.7 µM), without a hit: at the top dose activity change, negative = inhibition, hits mostly inhibitors | 320,000 tested, 6.9% active | AID 504834; note: potency is the fitted concentration of half-maximal effect; % is set by controls: 0 for no effect and ±100 for the full control effect
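Readout is luminescence from an integrated firefly luciferase in P. falciparum. Red cells, 2% hematocrit and 0.05% parasitemia final, were cultured with compound through two parasite generations (96 hours) at 37 C, 5% CO2.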
Pf growth 48h: inhibits P. falciparum growth in the first generation, 48 h. Potency, µM (series often up to 28.7 µM), for the others: at the top dose activity change, negative = inhibition, most hits filed as inhibitors. P. falciparum luciferase growth in erythrocytes, 48 h. 310,000 tested, 5.9% active; note: potency is the fitted concentration of half-maximal effect; % is set by controls: 0 for no effect and ±100 for the full control effect
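In quantitative HTS format, infected erythrocytes bearing luciferase-reporter parasites were treated for a single generation at 37 C. Luminescence after adding detection reagent served as the growth measure.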
Starred values were filed as active, the others as inactive; i = inactive; ? = inconclusive; nt = no result shown; + = active, no number. A selection: hits, their analogues and other compounds. The true share with any hit is near 21%. Unless noted, calls come from the whole dose curve; as a rule, active = well fitted inhibition curve with a large enough effect; inconclusive = small, poorly fitted or top-dose-only effect, or another doubt; inactive = no such curve, though single readings can be large or run the other way.

SMILES | HCMV inh | Shiga toxin inh | Cycloheximide cs | HCV inhibitor | Pf growth 96h | Pf growth 48h
COc1ccc2nc(Sc3c([N+](=O)[O-])nc(C)n3Cc3ccccc3)[nH]c2c1 | 28.3 | -11.5 | -5.2 | ? | ? | 22.5%
Cc1ccc(-c2nc3ccccc3[nH]2)cn1 | 52.3 | 31.6* | 21.8* | 14.5% | 34.2% | 127.4%
O=[N+]([O-])c1cc(Cl)cc(/C=N\Nc2ccccn2)c1O | -102.7* | -16.8 | -3.2 | ? | ? | ?
Cc1cc(C(F)(F)F)n2nc(C)c(-c3ccc(Cl)cc3)c2n1 | -10.9 | -27.5 | -2.9 | 13.5% | -99.5% | 1.1%
CCCC(=O)NC(NC(=S)Nc1ccc(N=Nc2ccccc2)cc1)C(Cl)(Cl)Cl (configuration not stated) | -70.1* | 39.4* | 34.6* | 10µM* | 49.4% | ?
COc1ccccc1NC(=O)C(CC(C)C)NC(=O)C1CCCCC1 (configuration not stated) | -20.0 | -10.9 | 2.8 | 6.5% | 8.28µM* | nt
O=C(NCC1CCCO1)c1ccc(S(=O)(=O)N2CCC(c3nc4ccc(Cl)cc4[nH]3)CC2)cc1 (configuration not stated) | -38.1 | -1.2 | -2.6 | -26.0% | -26.3% | 13.1µM*
CCN1CCN(CCNC(=O)c2ccc(CS(=O)c3ccc(Cl)cc3)o2)CC1 (configuration not stated) | -39.3 | -5.2 | 0.0 | 12.9% | ? | 11.8%
O=C(c1ccc(COc2ccccc2Br)cc1)N1CCCCC1 | -8.5 | 49.5* | 34.4* | ? | 61.6% | nt
O=C(NNC(=O)c1ccccc1F)c1ccc(Cl)c(S(=O)(=O)N2CCOCC2)c1 | -10.4 | nt | nt | -1.8% | -24.5% | -15.6%
CCc1nc2ccccc2c(C(=O)OCC(=O)NC(=O)c2cccn2C)c1C | 9.4 | -6.9 | -0.3 | -24.5% | -3.6% | -24.9%
CCc1cccc(NC(=O)Cn2c3[n+](c4ccc(C(F)(F)F)cc42)CCCCC3)c1 | -64.0* | -4.9 | -3.3 | ? | 1.04µM* | 4.65µM*
COC(=O)C1=C(C(=O)OC)[C@@H]2N(C)c3ccc(OC)cc3[C@@]23C[C@@H](C(=O)OC)N(S(=O)(=O)c2ccc([N+](=O)[O-])cc2)C3=N1 | 13.2 | -5.3 | -3.8 | -1.1% | 13.1µM* | 7.38µM*
Cc1ccc(-c2c(C(=O)NCCc3ccc(Cl)cc3)oc(=O)c3ccccc23)cc1 | -3.6 | nt | nt | nt | nt | nt
CCc1noc(C)c1C(=O)N(CC)CC(=O)NCc1ccc(F)cc1 | 15.4 | nt | nt | nt | nt | nt
COc1cc2nc(SCc3ccc(F)cc3)n(Cc3cccs3)c(=N)c2cc1OC | -10.3 | -8.3 | -3.2 | ? | ? | ?
CCN(CC)C(=O)c1ccc2c(c1)N(Cc1ccccc1F)C(=O)c1ccccc1S2=O (configuration not stated) | -9.8 | nt | nt | nt | nt | nt
Cc1c(NC(=O)Nc2ccc(Cl)c(C(F)(F)F)c2)c(=O)n(-c2ccccc2)n1C | -5.2 | nt | nt | nt | nt | nt
CCOc1ccc(C(=O)CC(=O)C(=O)NCCc2ccc(OC)c(OC)c2)cc1 | 8.8 | -1.5 | 11.2 | ? | 227.1% | 13.1µM*
COc1ccccc1NS(=O)(=O)c1cc(NC(=O)CC(C)(C)C)ccc1N1CCOCC1 | ? | -23.0 | -4.0 | ? | ? | ?
Cc1nn(CCC(=O)NCc2cccc(Br)c2)c(=O)c2nn(-c3ccccc3)c(C)c12 | -8.1 | nt | nt | nt | nt | nt
CCN(C(=O)Cn1cnc2onc(-c3ccc(F)cc3)c2c1=O)c1cc(C)ccc1C | 10.0 | nt | nt | nt | nt | nt
Cc1cc(C)n(-c2ccc(C(=O)Nc3cccc(S(=O)(=O)N4CCCC4)c3)cc2)n1 | -72.3* | -12.9 | -1.0 | ? | 10.4µM* | -31.8%
COCC1CCN(Cc2nc(Cc3ccccc3Cl)no2)CC1 | 133.7 | 4.2 | 1.4 | 16.2% | ? | 31.0%
COc1cccc(SCc2noc(C(=O)NCCCN3CCOCC3)c2C(=O)NCCCN2CCOCC2)c1 | -30.0 | nt | nt | -10.3% | nt | nt
SMILES | HCMV inh | Shiga toxin inh | Cycloheximide cs | HCV inhibitor | Pf growth 96h | Pf growth 48h
C=CCOc1c(OC)cc(/C=N/Nc2cccc(C(=O)O)c2)c(Br)c1Br | -29.4 | 187.2* | 49.9* | 36.3% | 42.7% | 50.1%
c1ccc(CCNc2ccccc2)cc1 | nt | 31.0 | 20.7* | nt | 24.8% | 4.1%
CC(NC(=O)/C=C/c1ccco1)c1nc2ccccc2n1Cc1c(Cl)cccc1Cl (configuration not stated) | -31.9 | 44.0* | 21.6* | 1.7% | ? | ?
COc1ccc(OCC2NCCc3cc(OC)c(OC)cc32)cc1 (configuration not stated) | -31.0 | -0.8 | -3.0 | ? | 35.5% | 20.8%
O=C(C1CC1)N(Cc1nc2ccccc2c(=O)[nH]1)Cc1cccs1 | -6.2 | -4.9 | -2.5 | -7.6% | -5.1% | 1.85µM*
Cc1ccc2nc(Cl)c3cc(C(=O)N(CCN(C)C)Cc4ccco4)sc3c2c1 | ? | -46.4 | -15.8 | ? | ? | ?
CCn1c2ccccc2c2cc(NS(=O)(=O)c3ccc(C)cc3)ccc21 | -60.5* | 14.2 | -1.1 | ? | ? | -4.5%
O=C(CSc1nnc(NC2CCCCC2)s1)NN1C(=O)NC2(CCCCC2)C1=O | -18.2 | 20.1 | 1.0 | 9.0% | -25.9% | 1.5%
CCCCCCOC(=O)/C=C/c1c(C)[nH]c(=O)[nH]c1=O | 33.6 | 9.1 | -3.1 | 8.5% | 65.7% | 9.28µM*
O=C1c2cccc3cc([N+](=O)[O-])cc(c23)C(=O)N1CC1CCCO1 (configuration not stated) | -63.2* | 19.4 | 0.8 | ? | ? | ?
CCc1ccc(S(=O)(=O)c2nnn3c2nc(N(C)Cc2ccccc2)c2cc(Cl)ccc23)cc1 | 8.4 | nt | nt | nt | nt | nt
CCOC(=O)c1sc(NC(=O)c2cccs2)nc1C | 84.4 | 70.0* | 17.3* | 3.6% | 483.8% | 279.7%
COc1cccc(Cn2c(=O)oc3ccccc32)c1 | 34.3 | 44.6* | 41.5* | 9.6% | 48.6% | 46.6%
O=C(Nc1ccc(F)c(Cl)c1)NC1CC1 | -7.5 | 39.5 | 6.9 | 8.5% | 4.6% | -18.5%
CCOC(=O)c1ccc(NC(=O)C(=O)NCc2ccco2)cc1 | -19.2 | 30.5 | -3.0 | -0.8% | 32.2% | 12.9%
CCS(=O)(=O)Nc1ccc(C2=NN(C(=O)c3ccco3)C(c3ccc(C)cc3)C2)cc1 (configuration not stated) | -2.7 | -17.4 | 12.7 | ? | ? | 10.4µM*
O=c1c(Cl)c(Cl)cnn1Cc1ccc(F)cc1 | -99.0* | 47.6 | -6.0 | 8.91µM* | ? | -18.7%
CCCCCc1c(-c2ccc(Cl)cc2)ncn1CCc1ccccc1OC | -75.2* | nt | nt | nt | nt | nt
Cc1ccc(NC(=O)Nc2cc3c(cc2N2CCCCC2)n(C)c(=O)n3C)cc1Cl | -98.8* | nt | nt | nt | nt | nt
CCOC(=O)c1c(-c2ccccc2)csc1NC(=O)C(C)NCc1ccco1 (configuration not stated) | -18.6 | -16.9 | -0.1 | ? | 13.1µM* | ?
COC(=O)c1ccc(C2C(Oc3ccccc3)C(=O)N2CCc2ccc(F)cc2)cc1 (configuration not stated) | -19.5 | -4.0 | -3.5 | -0.8% | ? | ?
O=C(c1ccc(CNS(=O)(=O)c2ccc(Br)cc2)cc1)N1CCCCC1 | -37.1 | -11.3 | 5.0 | -7.1% | ? | -25.6%
CCOc1ccc(C(=O)N2CCc3ccccc32)cc1 | 59.9 | 64.0* | 44.5* | -2.3% | -15.2% | ?
COC1OC2COC(c3ccccc3)OC2C(O)C1N (configuration not stated) | -10.0 | nt | nt | 24.1% | nt | nt
